Data taken from PubChem BioAssay AID720650 (Broad Institute, 2013).
Values without a mark were called inactive. Calls of active or inactive are those of the source. The rule behind the calls is not given here.

Test: Biochemical counterscreen for C difficile toxins, absence of UDPG, inhibitor dose response (AID 720650)
Conditions: series mostly up to 19.5 µM
For Cc1ccc(N/N=C/c2c(O)n(-c3ccccc3)c(=O)[nH]c2=O)cc1, the AC50 was 0.875 µM (active). With O=C(NCc1ccccc1)C1Cc2c(-c3cccc(F)c3)ccnc2O1 (centres undefined) the AC50 was “inactive”. With C[C@H](NC(=O)c1cc2c(cn1)[nH]c1ccccc12)C(=O)O the AC50 was “inactive”. For CS(=O)(=O)N(CC(=O)Nc1ccc(S(=O)(=O)N2CCOCC2)cc1)c1ccccc1Br, the AC50 was “inactive”. In the case of Nc1ccc(OC(=O)Nc2ccc(O)cc2)cc1, the AC50 was 18.9 µM (active). With Cc1ccc(-c2cc(C(=O)OC3CCOC3=O)c3ccccc3n2)c(C)c1 (centres undefined) the AC50 was “inactive”. In the case of COc1ccc(Cl)cc1NC(=S)NC1CCCC1, the AC50 was “inactive”. With CNC(=O)C1CCN(S(=O)(=O)c2c(C)noc2/C=C/c2cccc(C)c2)CC1 the AC50 was “inactive”. In the case of CNc1nc(C23CC4CC(CC(C4)C2)C3)cs1, the AC50 was “inactive”. With COc1ccc(C2=NS(=O)(=O)N(C)C(C(=O)NCc3ccc(F)cc3)=C2)cc1OC the AC50 was “inactive”. In the case of COCCn1c(NC(=S)NC(=O)C2CC2)cc(=O)[nH]c1=O, the AC50 was “inactive”. With COc1ccc(/C=N/n2c(-c3cc(C)[nH]n3)n[nH]c2=S)cc1OC the AC50 was greater than 39 µM. In the case of Cc1[nH]c(=O)c(C#N)c2c1CCCC2, the AC50 was “inactive”. In the case of CSc1cccc(NC(=O)CCc2ccccc2)c1, the AC50 was “inactive”. For COc1cc(/C=N/NC(=O)CCN2CCCCC2)ccc1O, the AC50 was “inactive”. For O=C(C[C@@H]1C[C@H]2c3cc(NC(=O)Nc4ccccc4)ccc3O[C@H]2[C@H](CO)O1)NCc1ccccc1, the AC50 was “inactive”. With CN1CC(=O)N/C1=N\C(=O)Nc1ccc(O)cc1 the AC50 was “inactive”. In the case of O=C(CC(c1ccccc1)c1ccccc1)Nc1ccc(O)cc1, the AC50 was 13.4 µM (active). For Cc1cc(C)nc(/N=C(\N)Nc2ccccc2-c2ccccc2)n1, the AC50 was greater than 39 µM. For COc1ccc(OCc2cc(-c3ccc(Cl)cc3)no2)cc1, the AC50 was “inactive”. For O=C(CSc1ccccc1)Nc1cc(S(=O)(=O)N2CCOCC2)ccc1N1CCOCC1, the AC50 was “inactive”. With CCCC(=O)Nc1ccc2c(c1)OC[C@H](C)N(CC1CCCC1)C[C@H](C)[C@@H](OC)CN(C)C2=O the AC50 was “inactive”. With Cc1ccc(S(=O)(=O)Oc2ccccc2/C=C2/SC(=O)NC2=O)cc1 the AC50 was “inactive”. For O=C(Cc1ccccn1)c1ccncc1, the AC50 was “inactive”. With COC(=O)C(C(=O)OC)C(CC(=O)c1ccc(Br)cc1)c1ccccc1 (centres undefined) the AC50 was “inactive”. With CCOc1cc(NC(=S)NCC2CCCO2)c(OCC)cc1NC(=O)c1ccc(F)cc1 (centres undefined) the AC50 was “inactive”. For Cc1cc(C(=O)CSc2nnnn2-c2ccccc2)c(C)n1-c1ccc2c(c1)OCO2, the AC50 was “inactive”. For CCCSc1nc2c([nH]1)c(=O)n(C)c(=S)n2C, the AC50 was “inactive”. COc1ccc(-c2cn3cc(C)ccc3n2)cc1F gave an AC50 greater than 39 µM. For CC(C)OC(=O)C(=O)NNc1ccccc1, the AC50 was 1.35 µM (active). With CC(=O)Nc1cccc(NC(=O)c2ccc(Br)cc2)c1 the AC50 was “inactive”. In the case of CCC(=O)N1CC[C@@H]2[C@H]1c1cc(-c3ccccc3)ccc1N(C)[C@H]2CO, the AC50 was 4.44 µM (active). For Cn1c(=O)[nH]c(=O)c2c1[nH]c(=S)n2CCCc1ccccc1, the AC50 was “inactive”. For O=C(N/N=C/c1cccc([N+](=O)[O-])c1)c1ccc(Br)cc1, the AC50 was “inactive”. With O=C(O)c1c(C(=O)O)c(-c2ccc(Br)cc2)n2c1CSC2 the AC50 was “inactive”. COc1ccccc1-c1cn[nH]c1-c1ccc(O)cc1O showed an AC50 greater than 39 µM. For CCC(=Nc1ccccc1)C1=C(O)CCCC1=O, the AC50 was “inactive”. In the case of C[C@H](CO)N1C[C@H](C)[C@@H](CN(C)CC2CCCCC2)Oc2ccc(NC(=O)CCN3CCOCC3)cc2C1=O, the AC50 was “inactive”. With CC(=O)Nc1ccc(NC(=O)[C@@H]2CCCN2S(=O)(=O)c2ccc3c(c2)OCCO3)cc1 the AC50 was “inactive”.
